# Assay results as given in PubChem BioAssay (NCI).
# This is part of a sample that, as a whole, favours compounds with a hit. Of some 79,000 tested, about 15% had one in any assay. Unmarked numbers belong to inactive results. Activity calls are given as the source filed them. Rule as the data show it: active = growth inhibition above about 70%; inactive = the rest.
# Assay: NCI Yeast Anticancer Drug Screen. Data for the rad50 strain (AID 155);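 also: 0% = growth of vehicle-only cultures of the same strain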
# Conditions: S. cerevisiae rad50 strain growth inhibition; at 50.0 µM; hits give high values
# Protocol: Growth inhibition of yeast strains with defined genetic alterations is measured as a screen for potential anti-cancer activity. Selected strains with alterations in DNA damage repair or cell cycle control were exposed to compounds and growth inhibition was measured relative to vehicle treated controls. The strain used in this assay is rad50
row,SMILES,growth inhibition
1,CC(Cl)CN1CCN(CC(C)Cl)CC1 (stereo not given),2.95%
2,CC(C)(C)OO,5.35%
3,O=C(CC(O)C(Cl)(Cl)Cl)CC(O)C(Cl)(Cl)Cl (stereo not given),15%
4,C[n+]1ccc2ccccc2c1-c1c2ccccc2cc[n+]1C,27.4%
5,CC1(C)N(C(=S)Nc2ccccc2)C1(C)C,6.45%
6,N#CS.N=C=S.N=C=S.[Co+3].[NH-]CC[NH-].[NH-]CC[NH-],10.5%
7,Clc1ccc(N=c2ccc3ccccc3[oH+]2)cc1.Clc1ccc(N=c2ccc3ccccc3[oH+]2)cc1.[Co],-5.05%
8,CCC[As](=O)(O)c1ccc(Cl)cc1,88.5% (active)
9,CC1OCN2CCCCC12 (stereo not given),-25.9%
10,CCOP(=O)(OCC)/C(C#N)=C/c1cccn1C,-0.95%
11,COC(=O)C1=C(O)C(C(=O)OC)C2/C(=[N+](/[O-])O)c3c(cc([N+](=O)[O-])cc3[N+](=O)[O-])C1C2[N+](=O)[O-] (stereo not given),75.8% (active)
12,CCOP12(OCC)NC(=O)OC1(C(F)(F)F)c1ccccc1O2 (stereo not given),-19.4%
13,N.N.N.N.N.[Co+3].[I-].[N-]=[N+]=[N-],-0.25%
14,Cl.[O-]c1cccc2cccnc12.[O-]c1cccc2cccnc12.[O-]c1cccc2cccnc12.[O-]c1cccc2cccnc12.[Ti+4],89.8% (active)
15,O=C1CCN(C2(c3ccccc3)CCCCC2)CC1,3.85%
16,NC(=O)c1cc(N(CCBr)CCBr)c([N+](=O)[O-])cc1[N+](=O)[O-],17.6%
17,ClCc1nc(-c2ccco2)no1,6.1%
18,O=[N+]([O-])/C=C\c1c[nH]c2ccc(OCc3ccccc3)cc12,52.5%
19,O=[N+]([O-])c1ccc(N=Nc2ccc(N(CCCl)CCCl)cc2)cc1,-4.8%
20,N#CCc1ccccc1CC#N,20.8%

row,SMILES,growth inhibition
1,CC(C)C(C)(O)C#N (stereo not given),2.2%
2,COc1ccc(CCl)cc1CCl,-24.2%
3,CCOP(=S)(NCCCOC)OCC,0.25%
4,CN1CCNCC1,11.1%
5,O=C(Nc1cccc(Cl)c1Cl)C(Cl)(Cl)Cl,11.8%
6,O=C1OC(=O)C2CC3C(CC12)C1(Cl)C(Cl)=C(Cl)C3(Cl)C1(Cl)Cl (stereo not given),-15.5%
7,CNc1ccccc1C(=O)O,-19.8%
8,CCC1(c2ccc(C)cc2)C(=O)NC(=S)NC1=O,6.1%
9,COC(=S)NP(=O)(NC(=S)OC)NC(=S)OC,11.7%
10,O=C(O)C(Cl)Cl,-1.6%
11,CC1=C[C@H]2O[C@@H]3[C@H](OC(=O)CCl)[C@@H](O)[C@](C)(C2(COC(=O)CCl)CC1)[C@@]31CO1 (stereo not given in full),91.8% (active)
12,COc1ccccc1OC (tested in a mixture with another compound),22.5%
13,COc1ccc2c(c1)C1(C)CCN(CCc3ccccc3)C(C2)C1C (stereo not given),24.9%
14,O=[N+]([O-])c1ccc2c(c1)[O][Sn]([I])([I])[O]2,-6%
15,Cc1c([As](=O)(O)O)ccc2nc3c(C)c([As](=O)(O)O)ccc3nc12,24.5%
16,CO[C@H]1C[C@H](O[C@H]2CC[C@@]3(C)[C@H](CC[C@@H]4[C@@H]3CC[C@]3(C)[C@@H](C5=CC(=O)OC5)CC[C@]43O)C2)O[C@H](C)[C@H]1O,33.2%
17,CN(C)C(=S)Oc1ccc(Cl)cc1S(=O)(=O)F,53.6%
18,CC(=O)OC1CC2(O)C3CCC4CC(O)CCC4(C)C3CCC2(C)C1C1=CC(=O)OC1 (stereo not given),-11.1%
19,COc1ccc2c(c1OC)C[N+]1(C)CCc3cc4c(cc3C1=C2)OCO4 (stereo not given),21.6%
20,CC(=O)C(=[N+]=[N-])C(=O)N(C)CCC#N,-7.3%
